# Reference: the antibiotic and cytotoxicity screens of Wong et al. (2023)
# The campaign covered roughly 39,000 compounds. About 3,300 (8.5%) were called active. What follows is part of a selection rich in actives, with near analogues and random picks from the rest.
# Tested on: HepG2
# Experiment: cytotoxicity call (relative viability < 0.9)
# Details: 10 µM
row,Structure (SMILES),cytotoxicity call
1,C[C@H]1CN([C@@H](C)CO)C(=O)c2cccc(NS(=O)(=O)c3cn(C)cn3)c2O[C@H]1CN(C)C(=O)Nc1ccc(F)cc1,inactive
2,C[C@@H]1CCCCO[C@H](CN(C)Cc2ccncc2)[C@H](C)CN([C@H](C)CO)C(=O)c2cc(NC(=O)c3ccccc3)ccc2O1,inactive
3,C[C@H]1CN([C@@H](C)CO)C(=O)Cc2cc(NS(C)(=O)=O)ccc2O[C@H]1CN(C)C(=O)Nc1ccccc1,inactive
4,C[C@@H]1CN([C@H](C)CO)C(=O)c2c(c3ccccc3n2C)-c2ccccc2CO[C@@H]1CN(C)C(=O)Nc1ccc(F)cc1,inactive
5,C[C@@H]1CN([C@H](C)CO)C(=O)c2cc(NS(=O)(=O)c3cn(C)cn3)ccc2O[C@@H](C)CCCCO[C@@H]1CN(C)C,inactive
6,C[C@@H]1CCCCO[C@H](CN(C)C(=O)Nc2ccc(C(F)(F)F)cc2)[C@H](C)CN([C@@H](C)CO)C(=O)c2cc(NC(=O)CCC(F)(F)F)ccc2O1,active
7,COc1c2ccoc2cc2oc(=O)ccc12,inactive
8,COc1ccc(NC(=O)N(C)C[C@@H]2OCCCC[C@@H](C)Oc3ccc(NC(=O)Nc4ccc(C(F)(F)F)cc4)cc3C(=O)N([C@H](C)CO)C[C@@H]2C)cc1,inactive
9,CNCCCC1c2ccccc2C=Cc2ccccc21.Cl,active
10,COc1ccc(Br)cc1S(=O)(=O)NC(=O)/C=C/c1ccccc1Cc1ccc2ccccc2c1,inactive
11,CC(C)[C@H]1C(=O)N[C@@H](CCCNC(=N)N)C(=O)NCC(=O)N[C@@H](CC(=O)O)C(=O)N[C@H](Cc2ccccc2)C(=O)N1C,active
12,O=C(C[C@@H]1C[C@H]2c3cc(NS(=O)(=O)c4ccccc4)ccc3O[C@H]2[C@H](CO)O1)NCC(F)(F)F,inactive
13,CCCNC(=O)Nc1ccc2c(c1)OC[C@H](C)N(C(=O)C1CCOCC1)C[C@H](C)[C@H](OC)CN(C)C2=O,inactive
14,CCc1nc2ccccc2nc1CC,inactive
15,O=C1COC[C@@H](c2ccccc2)N1,inactive
16,C[C@H]1CN([C@@H](C)CO)C(=O)c2cccc(NC(=O)Nc3ccc(F)cc3)c2O[C@@H]1CN(C)Cc1ccc(Cl)c(Cl)c1,inactive
17,CC/N=C1\S[C@@H](CC(=O)NC)C(=O)N1CC,inactive
18,COc1ccc(NC(=O)Nc2ccc3c(c2)CC(=O)N([C@@H](C)CO)C[C@@H](C)[C@H](CN(C)CC2CCCCC2)O3)cc1,active
19,C[C@H]1CCCCO[C@@H](CN(C)C(=O)Nc2cccc3ccccc23)[C@@H](C)CN([C@@H](C)CO)C(=O)c2cc(NS(=O)(=O)c3cn(C)cn3)ccc2O1,active
20,C[C@@H]1CN([C@H](C)CO)C(=O)c2cc(NS(=O)(=O)c3ccc(Cl)cc3)ccc2O[C@@H](C)CCCCO[C@H]1CN(C)S(=O)(=O)c1cccs1,inactive
21,CCOC(=O)CN1CCN(C=O)CC1,active
22,C[C@@H]1CN([C@@H](C)CO)C(=O)c2cccc(NS(=O)(=O)c3cn(C)cn3)c2O[C@H]1CN(C)C(=O)Nc1ccc(F)cc1,inactive

row,Structure (SMILES),cytotoxicity call
1,Cc1ccc(S(=O)(=O)Nc2ccc3c(c2)CC(=O)N([C@@H](C)CO)C[C@@H](C)[C@H](CN(C)S(=O)(=O)c2ccc(F)cc2)O3)cc1,inactive
2,O=C(O)C1CCOCC1,inactive
3,C[C@@H]1CCCCO[C@@H](CN(C)Cc2ccc(C(=O)Nc3ccccc3N)cc2)[C@@H](C)CN([C@H](C)CO)C(=O)c2cc(NC(=O)Cc3ccccc3)ccc2O1,inactive
4,C[C@@H]1CCCCO[C@@H](CN(C)S(=O)(=O)c2cn(C)cn2)[C@H](C)CN([C@H](C)CO)C(=O)c2cc(NC(=O)Nc3cccc4ccccc34)ccc2O1,inactive
5,Cc1noc(C)c1NC(=O)Nc1ccc2c(c1)C(=O)N([C@H](C)CO)C[C@H](C)[C@@H](CN(C)C(=O)Nc1c(C)noc1C)OCCCC[C@H](C)O2,inactive
6,C[C@H]1CN([C@@H](C)CO)C(=O)c2cc(NC(=O)Nc3ccc(F)cc3)ccc2O[C@@H]1CN(C)CC1CCCCC1,active
7,Cc1ccc(S(=O)(=O)Nc2ccc3c(c2)C(=O)N([C@@H](C)CO)C[C@@H](C)[C@H](CN(C)C(=O)Nc2ccc(F)cc2)OCCCC[C@@H](C)O3)cc1,inactive
8,COc1ccc(NC(=O)N(C)C[C@@H]2Oc3ncc(C#CC(C)C)cc3C(=O)N([C@@H](C)CO)C[C@@H]2C)cc1,inactive
9,C[C@H]1CN([C@@H](C)CO)C(=O)c2cc(C#CCN(C)C)cnc2O[C@@H]1CN(C)Cc1ccc2c(c1)OCO2,inactive
10,C[C@@H]1CCCCO[C@H](CN(C)S(C)(=O)=O)[C@@H](C)CN([C@@H](C)CO)C(=O)c2cc(NC(=O)Nc3ccc(C(F)(F)F)cc3)ccc2O1,inactive
11,Cc1ccc(S(=O)(=O)Nc2ccc3c(c2)CC(=O)N([C@@H](C)CO)C[C@@H](C)[C@@H](CN(C)C(=O)NC(C)C)O3)cc1,inactive
12,COCC#Cc1ccc2c(c1)O[C@H](CN(C)C(=O)Nc1ccc(OC)cc1)[C@H](C)CN([C@H](C)CO)S2(=O)=O,inactive
13,C[C@@H]1CN([C@H](C)CO)C(=O)c2cc(NC(=O)Nc3ccc(F)cc3)ccc2O[C@@H](C)CCCCO[C@H]1CN(C)Cc1ccc(C(F)(F)F)cc1,active
14,CC[C@@H](C[C@@H](O)[C@@H](C)[C@H]1CC[C@H]2C3=CC(=O)[C@H]4[C@H](C)[C@@H](OC(=O)c5ccccc5)CC[C@]4(C)[C@H]3CC[C@]12C)C(C)C,inactive
15,COc1cc2c(cc1O)CCN[C@]21CS[C@@H]2c3c(OC(C)=O)c(C)c4c(c3[C@H](COC1=O)N1[C@@H]2[C@H]2c3c(cc(C)c(OC)c3O)C[C@@H]([C@@H]1O)N2C)OCO4,active
16,COc1ccc(NC(=O)Nc2ccc3c(c2)C(=O)N([C@H](C)CO)C[C@H](C)[C@H](CN(C)Cc2ccc4c(c2)OCO4)OCCCC[C@@H](C)O3)cc1,inactive
17,C[C@H](CO)N1C[C@H](C)[C@H](CN(C)S(=O)(=O)c2ccc(Cl)cc2)Oc2ccc(NC(=O)c3ccncc3)cc2CC1=O,inactive
18,C[C@@H]1CN([C@H](C)CO)S(=O)(=O)c2ccc(-c3cccc(C#N)c3)cc2O[C@H]1CN(C)C(=O)c1ccncc1,inactive
19,Cn1c(=O)c2c(nc(SCSc3nc4c(c(=O)n(C)c(=O)n4C)n3C)n2C)n(C)c1=O,inactive
20,C[C@@H]1CN([C@H](C)CO)C(=O)c2cccc(NS(=O)(=O)c3ccc(F)cc3)c2O[C@@H]1CN(C)Cc1ccc(Cl)c(Cl)c1,inactive
21,COc1ccc(CN(C)C[C@@H]2OCCCC[C@H](C)Oc3ccc(NC(=O)Nc4cccc5ccccc45)cc3C(=O)N([C@H](C)CO)C[C@H]2C)cc1,active
22,C[C@@H]1CN([C@@H](C)CO)S(=O)(=O)c2ccc(C#Cc3ccc(F)cc3)cc2O[C@@H]1CN(C)C(=O)CN(C)C,inactive

row,Structure (SMILES),cytotoxicity call
1,Cc1[nH]c2ncnn2c(=O)c1NS(C)(=O)=O,inactive
2,O=C(NCCO)c1cc2ccccc2oc1=O,inactive
3,C[C@H](CO)N1C[C@H](C)[C@@H](CN(C)S(=O)(=O)c2cn(C)cn2)Oc2cc(C#Cc3ccc(F)cc3)ccc2S1(=O)=O,inactive
4,CC(C)CC#Cc1ccc2c(c1)O[C@@H](CN(C)C(=O)Cc1ccncc1)[C@H](C)CN([C@H](C)CO)S2(=O)=O,inactive
5,Cc1ccc(S(=O)(=O)Nc2cccc3c2O[C@@H](CN(C)Cc2ccc(-c4ccccc4)cc2)[C@H](C)CN([C@H](C)CO)C3=O)cc1,inactive
6,C[C@H](CO)N1C[C@H](C)[C@H](CN(C)C(=O)CN2CCOCC2)Oc2ncc(C3=CCCCC3)cc2C1=O,inactive
7,O=C(Nc1ccc(C(F)(F)F)cc1)Nc1ccc2c(c1)[C@H]1C[C@@H](CC(=O)N3CCc4ccccc4C3)O[C@H](CO)[C@H]1O2,active
8,CC(C)NC(=O)N(C)C[C@H]1OCc2cnnn2CCCC(=O)N([C@H](C)CO)C[C@H]1C,inactive
9,O=C(C[C@@H]1CC[C@@H](NC(=O)Cc2ccccn2)[C@@H](CO)O1)NCCCN1CCOCC1,inactive
10,C[C@H](CO)N1C[C@H](C)[C@@H](CN(C)S(=O)(=O)c2cn(C)cn2)Oc2ccc(NC(=O)CCC(F)(F)F)cc2C1=O,inactive
11,C[C@@H]1CN([C@@H](C)CO)C(=O)c2cc(NC(=O)CCC(F)(F)F)ccc2O[C@@H](C)CCCCO[C@H]1CN(C)S(=O)(=O)c1ccc(F)cc1,inactive
12,C[C@H]1CN([C@@H](C)CO)C(=O)Cc2cc(NS(=O)(=O)c3ccccc3)ccc2O[C@H]1CN(C)Cc1ccc(Oc2ccccc2)cc1,inactive
13,NNC(=O)CNc1ccc2c(c1)OCO2,inactive
14,COCC#Cc1ccc([C@@H]2[C@@H](CO)N3C(=O)CN(C(=O)C4CCOCC4)C[C@H]23)cc1,inactive
15,C[C@@H]1CN([C@@H](C)CO)C(=O)c2c(c3ccccc3n2C)-c2ccccc2CO[C@H]1CN(C)Cc1ccc(Oc2ccccc2)cc1,inactive
16,Nc1ccc2cc3ccc(N)cc3nc2c1.O=S(=O)(O)O,active
17,CC(C)(O)C#Cc1cccc(-c2nc(C(=O)Nc3ccc(-c4ccccc4)cc3)cc3c2[C@@H](CCO)N(S(=O)C(C)(C)C)C3)c1 (stereo partly specified),active
18,CC(C)(C)[S@@](=O)N1Cc2cc(C(=O)N3CCCCC3)nc(-c3cccc(-c4ccccc4F)c3)c2[C@H]1CCO,inactive
19,NC(=O)C1CCN(C(=O)c2ccco2)CC1,inactive
20,C[C@H](CO)N1C[C@H](C)[C@H](CN(C)Cc2ccc(Cl)c(Cl)c2)Oc2ccc(NS(=O)(=O)c3cccs3)cc2C1=O,inactive
21,C[C@@H]1CN([C@@H](C)CO)C(=O)c2cc(NS(=O)(=O)c3ccc(F)cc3)ccc2O[C@@H]1CN(C)S(=O)(=O)c1cccs1,inactive
22,Cc1c(CN2CCC(Nc3ncnc4sc(CC(F)(F)F)cc34)CC2)ccc2c1cc(C#N)n2Cc1cn[nH]c1,active
